# Assay results published in PubChem BioAssay AID2284334 (EPA ToxCast).
# Inconclusive results are not listed. Active and inactive are the calls of the source. How the source made its calls: active means hit-call score of the fitted dose curve at least 0.9, where 1 is the maximum; inconclusive means response in the unintended direction; inactive means score below 0.9.
# Target: human Peroxisome Proliferator-activated Receptor alpha (PPARa), PPARA (gene 5465) (UniProt Q07869)
# Assay: ATG_hPPARa_EcoTox2: Attagene TRANS-FACTORIAL EcoTox-2 HepG2 Assay for human Peroxisome Proliferator-activated Receptor alpha (PPARa)
# Experimental: ATG_EcoTox2 is a cell-based, multiplexed assay created by modifying the existing Attagene TRANS-FACTORIAL system to include a panel of nuclear receptors from some or all the following species: human (Homo sapiens), african clawed frog (Xenopus laevis), rainbow trout (Oncorhynchus mykiss), japanese medaka (Oryzias latipes), and zebrafish (Danio rerio). The ECOTOX2-FACTORIAL format uses HepG2, a human liver cell line, with measurements taken at 24 hours after chemical dosing in a 24-well plate. ATG_hPPARa_EcoTox2 is one of 29 assay components calculated in the ATG_EcoTox2 assay. It is designed to make measurements of mRNA induction, a form of inducible reporter, as detected with fluorescence intensity signals by Reverse transcription polymerase chain reaction (RT-PCR) and Capillary electrophoresis technology.The assay endpoint ATG_hPPARa_EcoTox2 was analyzed in the positive analysis fitting direction relative to DMSO as the negative control and baseline of activity. Using a type of inducible reporter, measures of mRNA for gain-of-signal activity can be used to understand the reporter gene at the transcription factor-level as they relate to the gene PPARa. Furthermore, this assay endpoint can be referred to as a primary readout, because this assay has produced multiple assay endpoints where this one serves a reporter gene function. To generalize the intended target to other relatable targets, this assay endpoint is annotated to the nuclear receptor intended target family, where the subfamily is non-steroidal.
# Human liver HepG2 cells are transiently transfected with multiple reporter transcription units (MRTUs) in 6-well plates using FuGene 6 reagent (Roche; 3 ml FuGene/1 mg DNA). The MRTU constructs are regulated by a cis-regulating element (promoter). Each RTU expresses a GAL4-UAS that regulates the transcription of a nearby target reporter gene sequence. A major difference between the CIS and TRANS system is that in CIS activities of endogenous TFs are measured, whereas the TRANS assay evaluates changes in activities of exogenous, chimeric NR-Gal4 proteins. […] At the end of 24 hour incubation, total RNA was isolated using TriZol reagent (Invitrogen). The isolated RNA is then reverse-transcribed using oligo(dT) primer and Mo-MLV reverse transcriptase (Invitrogen) with DNAse I (Ambion) treatment for 30 min. The one-tenth of the produced cDNA was amplified by PCR using Taq DNA polymerase (Invitrogen) and two reporter sequence-specific primers. The PCR products were fluorescently labeled by primer extension with 6-arboxyfluorescein (6-FAM) 5'-labeled reporter sequence-specific primer (2 min at 95 C, 20 s at 68 C and 10 min at 72 C) and these products were digested with 5U of HpaI (New England Biolabs) for 2h at 37 C. The fragments were purified using Qiaquick PCR columns (Qiagen), analyzed on an ABI 3130xL genetic analyzer (Applied Biosystems) with peak positions identified by using a set of X-rhodamine (ROX)-labeled MapMarker1000 molecular weight standards (BioVentures). The raw capillary electrophoresis data was processed using Attagraph software (Attagene).
# Sequence of human Peroxisome Proliferator-activated Receptor alpha (PPARa), PPARA (gene 5465) (Q07869 whole entry, looked up): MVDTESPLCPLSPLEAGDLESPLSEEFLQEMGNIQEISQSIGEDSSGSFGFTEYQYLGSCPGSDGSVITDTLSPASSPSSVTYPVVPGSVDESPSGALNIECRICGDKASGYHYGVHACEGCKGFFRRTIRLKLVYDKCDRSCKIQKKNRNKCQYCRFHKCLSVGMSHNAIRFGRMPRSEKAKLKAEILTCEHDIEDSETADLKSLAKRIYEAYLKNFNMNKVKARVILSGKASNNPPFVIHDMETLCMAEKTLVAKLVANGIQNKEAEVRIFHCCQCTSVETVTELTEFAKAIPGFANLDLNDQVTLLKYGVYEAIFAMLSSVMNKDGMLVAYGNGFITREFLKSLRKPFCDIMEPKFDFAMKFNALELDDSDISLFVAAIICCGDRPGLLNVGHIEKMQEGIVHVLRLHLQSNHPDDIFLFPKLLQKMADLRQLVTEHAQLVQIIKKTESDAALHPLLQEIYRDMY
Compound,outcome,AC50
CC(c1cc2ccccc2s1)N(O)C(N)=O (stereo not given),inactive,
CC(C)(Oc1ccc(C2CC2(Cl)Cl)cc1)C(=O)O (stereo not given),,0.984 µM (active)
C[C@]12C=CC(=O)C=C1CC[C@@H]1[C@@H]2C(=O)C[C@@]2(C)[C@H]1CC[C@]2(O)C(=O)CO,inactive,
CC(C)(Oc1ccc(Cl)cc1)C(=O)O,,17.1 µM (active)
C[C@@H]1C[C@H]2[C@@H]3CCC4=CC(=O)C=C[C@]4(C)[C@@]3(F)[C@@H](O)C[C@]2(C)[C@@]1(O)C(=O)COP(=O)(O)O,inactive,
